Experiment [1] addresses DNA polymerase III PolC-type (Bacillus subtilis (strain 168)) (UniProt P13267). In words: qHTS Validation Assay for the Inhibitors of DNA Replication in Gram-Positive Bacteria (AID 485295). Further: potency means the concentration at half of the fitted maximal effect. In a few lines:
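Reconstituted B. subtilis holoenzyme (Pol III, beta clamp, SSB, primase) was preincubated with compound at room temperature, then given single-stranded circular M13Gori plus dNTPs and NTPs. EDTA-containing PicoGreen stopped the reaction, and dsDNA product was read by fluorescence.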
For orientation: Quantitative high-throughput screening tests each substance at several concentrations.

Experiment [2] addresses Tumor susceptibility gene 101 protein (Homo sapiens) (UniProt Q99816). As to the kind of experiment: qHTS Validation Assay for Iinhibitors of HIV-1 Budding by Blocking the Interaction of PTAP/TSG101 (AID 485342; calls by dose curve). In a few lines:
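Tsg101 binding domain (10 uM final) in pH 7.5 HEPES/NaCl/Tween 20/EDTA/TCEP buffer was mixed with pin-transferred compounds, then FITC-labeled PTAP peptide (50 nM final) was added; after 20 min at r.t., fluorescence polarization was read.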

Experiment [3] can be described thus: qHTS Validation Assay to Find Inhibitors of Chronic Active B-Cell Receptor Signaling (AID 485345; active means well fitted curve in the direction sought with a large enough effect in the main read-out, with a control signal flat, not every such curve was filed as active). In short, it runs like this: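 TMD8 ABC-DLBCL cells with dox-inducible green luciferase–IκBα fusion and red native luciferase; compounds 46 uM–3 nM, 4 h at 37C with doxycycline in 0.5% FBS IMDM. Green/red ratio normalized to basal and 10 uM MG-132.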
For experiment [4], the target named is Thioredoxin reductase 1, cytoplasmic (Rattus norvegicus) (UniProt O89049). In words: qHTS Assay for Substrates of Mammalian Selenoprotein Thioredoxin Reductase 1 (TrxR1) (AID 488772).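 Further: a drop in NADPH fluorescence below the no-compound background marks a TrxR1 substrate.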 In a few lines: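 In this dual-purpose format, potential substrates are identified from the first fluorescence read after selenite addition, not from the 8-minute delta. Rat enzyme is preincubated with NADPH and then with compound at ~22 deg C.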

Experiment [5] has the same target. In words: qHTS Assay for Inhibitors of Mammalian Selenoprotein Thioredoxin Reductase 1 (TrxR1) (AID 488773).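 Further: drop in NADPH fluorescence over an 8 min run after selenite addition; nearly all actives have a fitted effect of over 40% in size.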 The note with it: Potency: inhibition. In short, it runs like this:
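Inhibition is scored from the loss of NADPH fluorescence between first and last reads of an 8-min kinetic run. Selenite (400 uM) was the substrate, added after 15 min compound preincubation at room temperature.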

Experiment [6] addresses M-phase phosphoprotein 8 (Homo sapiens) (UniProt Q99549). In words: qHTS Validation Assay for Inhibitors for MPP8 Chromodomain Interactions with Methylated Histone Tails (AID 488949). Further: nearly all actives have a fitted effect of over 55% in size. Further: potency means the concentration at half of the fitted maximal effect. In a few lines:
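MPP8 (50 nM) was preincubated with biotinylated H3(1-18)K9me3 peptide (50 nM) in PBS pH 7.4, 0.01% Tween-20 for 30 min at room temperature, then with compounds for 30 min; binding was detected by AlphaScreen.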

Experiment [7] has as its target Chromobox protein homolog 1 (Homo sapiens) (UniProt P83916). As to the kind of experiment: qHTS Validation Assay for Inhibitors of HP1-beta Chromodomain Interactions with Methylated Histone Tails (AID 488953). Further: nearly all actives have a fitted effect of over 50% in size. Further: potency means the concentration at half of the fitted maximal effect. In a few lines: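 AlphaScreen proximity signal from streptavidin donor and nickel chelate acceptor beads (final 10 ug/mL) after 30 min dark incubation. Compounds had 30 min at room temperature with preformed complex of 50 nM HP1-beta and 50 nM b-H3(1-18)K9me3 in PBS pH 7.4 with 0.01% Tween-20.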

The target in experiment [8] is Methanococcus maripaludis chaperonin (MmCpn) (UniProt Q6LX38). As to the kind of experiment: High-Throughput Screening for Modulators of Cytosolic Chaperonin Activity: MmCpn Primary Screen (AID 488978).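 Further: 50 nM MmCpn enzyme hydrolysing 30 µM ATP at 37 °C.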 In short, it runs like this:
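MmCpn (50 nM final) was preincubated with compound 5 min at RT, then 30 uM ATP (final) was added and the reaction ran 10 min at 37C. ADP produced was detected by Transcreener HTRF (ex 320 nm; em 590/665 nm).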

Experiment [9] concerns the target Transient receptor potential cation channel subfamily V member 1 (Homo sapiens) (UniProt Q8NER1). As to the kind of experiment: HTS Assay for Compounds that Act as Enhancers of the Vanilloid Receptor 1 (AID 488979). In short, it runs like this: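 TRPV1-expressing cells loaded with Fluo-8 calcium dye; compounds added and calcium influx read kinetically for 3 min (agonist phase), then capsaicin at EC20 added and read 2 min more for enhancement. Fluorescence ex 480/em 520 nm.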

Experiment [10] concerns the target Thyrotropin receptor (Homo sapiens) (UniProt P16473). As to the kind of experiment: qHTS Assay for Antagonists of the Thyroid Stimulating Hormone Receptor (AID 488980). In short, it runs like this:
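HEK293 cells transfected with human TSHR, suspended in HEPES-buffered HBSS with 70 uM RO 20-1724, were treated with compounds plus TSH at EC80 (4 nM final). cAMP was measured by competitive HTRF (cryptate anti-cAMP antibody, cAMP-d2 acceptor).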

Experiment [11] concerns the target D(1A) dopamine receptor (Homo sapiens) (UniProt P21728). As to the kind of experiment: HTS Assay for Allosteric Agonists of the Human D1 Dopamine Receptor: Primary Screen for Agonists (AID 488981). In a few lines:
(§1)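 Tetracycline-induced HEK293 T-REx cells force-coupled to calcium signalling were incubated overnight at 30 C and dye-loaded at room temperature. Calcium flux over 180 s after compound addition flagged agonists; a further 180 s read after EC20 dopamine flagged potentiators.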

Experiment [12] has the same target. In words: HTS Assay for Allosteric Agonists of the Human D1 Dopamine Receptor: Primary Screen for Potentiators (AID 488982). In short, it runs like this: as §1
For experiment [13], the target named is ATP-dependent 6-phosphofructokinase (Trypanosoma brucei brucei) (UniProt O15648). As to the kind of experiment: qHTS Assay to Find Inhibitors of T. brucei phosphofructokinase: hit validation (AID 492961).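 Further: luminescence reports ADP formed as PFK phosphorylates fructose-6-phosphate with ATP.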 In short, it runs like this:
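PFK 1.25 nM, F6P 0.5 mM, ATP 0.1 mM, MgCl2 5 mM, 0.1 M TEA pH 8.0, Tween20 0.01%, BSA 0.1%; 45 min RT. ADP-Glo two-step detection, luminescence. qHTS titration; curve fitting with curve-class categorization.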

For experiment [14] the target is unchanged. As to the kind of experiment: qHTS Validation Assay to Find Inhibitors of T. brucei phosphofructokinase (AID 485368). The conditions noted are these: T. brucei PFK enzyme assay, qHTS 7-point titration; at 57.5 µM (top of the series). In short, it runs like this: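 qHTS format, up to 57 uM. PFK 1.25 nM; F6P 0.5 mM; ATP 0.1 mM; 5 mM MgCl2, 0.01% Tween20, 0.1% BSA; 0.1 M TEA pH 8.0; 45 min RT; ADP-Glo readout; no-enzyme control = full inhibition.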

Experiment [15] in a line: Quantitative high throughput screen for delayed death inhibitors of the malarial parasite plastid, 48 hour incubation (AID 488752). Further: nearly all actives have a fitted effect of over 65% in size. In a few lines:
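One-generation (48 h) growth assay: a decrease in luciferase signal from an integrated reporter in P. falciparum-infected red cells (0.1% parasitemia, 2% hematocrit) after compound exposure at 37 C indicates parasite inhibition.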

Experiment [16] has as its target D(1A) dopamine receptor (Homo sapiens) (UniProt P21728). As to the kind of experiment: HTS Assay for Allosteric Agonists of the Human D1 Dopamine Receptor: Primary Screen for Antagonists (AID 488983).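 Further: calcium flux response to an EC80 dopamine challenge measured with no-wash dye; nearly all actives have a fitted effect of over 65% in size.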 In a few lines:
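Calcium-flux read-out in inducible HEK293 T-REx cells expressing D1, dye-loaded 30–90 min at room temperature. Kinetic reads: 180 s after compound (agonist phase), then 180 s after an EC80 dopamine challenge.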

SMILES strings stand for the structures. Results filed as inconclusive are left out. The source holds several records for some structures; these can differ, active in one and inactive in another. Active and inactive are the calls of the source. Unless noted, the call rests on the fitted dose curve; in most records, active means well fitted curve in the direction sought with a large enough effect; inconclusive means small, poorly fitted or top-dose-only effect, or another doubt; inactive means no such curve, though single readings can be large; an effect the other way counts as inactive or inconclusive.

Methanococcus maripaludis chaperonin (MmCpn), sequence (Q6LX38 1-543): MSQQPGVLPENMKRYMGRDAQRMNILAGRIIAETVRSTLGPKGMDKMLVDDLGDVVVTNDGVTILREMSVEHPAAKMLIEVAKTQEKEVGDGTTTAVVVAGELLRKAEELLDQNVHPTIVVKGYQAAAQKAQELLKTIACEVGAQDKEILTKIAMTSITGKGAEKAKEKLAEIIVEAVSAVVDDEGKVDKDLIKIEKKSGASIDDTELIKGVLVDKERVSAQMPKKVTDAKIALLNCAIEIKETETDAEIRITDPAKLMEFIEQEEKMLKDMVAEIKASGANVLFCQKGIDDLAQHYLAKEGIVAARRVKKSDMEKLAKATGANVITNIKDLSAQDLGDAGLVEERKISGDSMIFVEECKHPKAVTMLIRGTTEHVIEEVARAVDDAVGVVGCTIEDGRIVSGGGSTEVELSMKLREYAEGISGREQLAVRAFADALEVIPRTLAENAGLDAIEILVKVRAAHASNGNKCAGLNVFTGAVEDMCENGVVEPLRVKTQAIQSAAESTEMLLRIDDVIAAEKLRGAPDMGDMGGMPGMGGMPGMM
ATP-dependent 6-phosphofructokinase (Trypanosoma brucei brucei), sequence (O15648 whole entry, looked up): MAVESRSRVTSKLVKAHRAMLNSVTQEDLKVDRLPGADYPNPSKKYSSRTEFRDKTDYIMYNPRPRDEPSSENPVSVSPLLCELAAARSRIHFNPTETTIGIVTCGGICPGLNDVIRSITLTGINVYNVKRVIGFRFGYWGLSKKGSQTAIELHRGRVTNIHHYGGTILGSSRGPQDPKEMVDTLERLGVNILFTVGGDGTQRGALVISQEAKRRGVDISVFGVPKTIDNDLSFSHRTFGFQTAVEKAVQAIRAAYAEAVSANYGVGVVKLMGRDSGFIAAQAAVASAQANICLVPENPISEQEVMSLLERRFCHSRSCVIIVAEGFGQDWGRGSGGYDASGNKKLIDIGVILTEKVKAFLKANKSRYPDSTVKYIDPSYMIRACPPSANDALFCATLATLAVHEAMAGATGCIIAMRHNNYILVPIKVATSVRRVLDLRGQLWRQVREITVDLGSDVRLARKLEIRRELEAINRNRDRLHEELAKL
DNA polymerase III PolC-type (Bacillus subtilis (strain 168)), sequence (P13267 whole entry, looked up): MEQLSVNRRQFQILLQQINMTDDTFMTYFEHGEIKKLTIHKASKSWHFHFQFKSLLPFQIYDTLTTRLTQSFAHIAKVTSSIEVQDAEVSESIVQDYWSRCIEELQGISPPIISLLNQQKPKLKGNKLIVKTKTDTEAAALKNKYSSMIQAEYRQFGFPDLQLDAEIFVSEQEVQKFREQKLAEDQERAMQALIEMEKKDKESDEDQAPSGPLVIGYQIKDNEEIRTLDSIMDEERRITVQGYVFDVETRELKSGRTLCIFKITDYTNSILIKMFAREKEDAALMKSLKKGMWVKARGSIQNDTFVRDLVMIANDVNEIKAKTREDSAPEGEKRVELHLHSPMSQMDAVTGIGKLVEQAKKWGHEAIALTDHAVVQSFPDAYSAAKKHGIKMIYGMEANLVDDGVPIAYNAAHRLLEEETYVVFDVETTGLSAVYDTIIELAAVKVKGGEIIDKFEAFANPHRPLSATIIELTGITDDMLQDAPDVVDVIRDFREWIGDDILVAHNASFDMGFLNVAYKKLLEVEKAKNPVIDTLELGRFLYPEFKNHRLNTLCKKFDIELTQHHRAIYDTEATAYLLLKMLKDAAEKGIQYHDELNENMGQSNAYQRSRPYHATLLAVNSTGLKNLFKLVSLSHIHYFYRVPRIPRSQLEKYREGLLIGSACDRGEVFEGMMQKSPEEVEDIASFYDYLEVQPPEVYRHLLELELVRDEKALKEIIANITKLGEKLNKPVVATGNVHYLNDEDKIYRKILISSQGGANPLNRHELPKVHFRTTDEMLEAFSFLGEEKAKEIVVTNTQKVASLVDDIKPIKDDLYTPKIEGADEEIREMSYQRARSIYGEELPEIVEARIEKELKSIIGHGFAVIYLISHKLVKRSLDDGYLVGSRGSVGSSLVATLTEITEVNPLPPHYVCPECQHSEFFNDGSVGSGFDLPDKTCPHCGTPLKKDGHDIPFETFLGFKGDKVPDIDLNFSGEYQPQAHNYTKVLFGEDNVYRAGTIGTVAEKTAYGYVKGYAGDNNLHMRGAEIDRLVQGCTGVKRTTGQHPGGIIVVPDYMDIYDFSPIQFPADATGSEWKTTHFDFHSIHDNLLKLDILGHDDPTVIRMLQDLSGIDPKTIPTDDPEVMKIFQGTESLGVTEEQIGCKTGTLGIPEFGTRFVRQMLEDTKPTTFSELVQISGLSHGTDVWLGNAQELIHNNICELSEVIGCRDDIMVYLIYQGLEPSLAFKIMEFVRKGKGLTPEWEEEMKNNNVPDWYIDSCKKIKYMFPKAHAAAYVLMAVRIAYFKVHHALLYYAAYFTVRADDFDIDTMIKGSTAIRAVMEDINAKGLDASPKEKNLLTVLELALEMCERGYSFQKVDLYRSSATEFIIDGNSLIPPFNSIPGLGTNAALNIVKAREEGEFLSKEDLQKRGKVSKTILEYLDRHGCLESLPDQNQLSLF
Thyrotropin receptor (Homo sapiens), sequence (P16473 whole entry, looked up): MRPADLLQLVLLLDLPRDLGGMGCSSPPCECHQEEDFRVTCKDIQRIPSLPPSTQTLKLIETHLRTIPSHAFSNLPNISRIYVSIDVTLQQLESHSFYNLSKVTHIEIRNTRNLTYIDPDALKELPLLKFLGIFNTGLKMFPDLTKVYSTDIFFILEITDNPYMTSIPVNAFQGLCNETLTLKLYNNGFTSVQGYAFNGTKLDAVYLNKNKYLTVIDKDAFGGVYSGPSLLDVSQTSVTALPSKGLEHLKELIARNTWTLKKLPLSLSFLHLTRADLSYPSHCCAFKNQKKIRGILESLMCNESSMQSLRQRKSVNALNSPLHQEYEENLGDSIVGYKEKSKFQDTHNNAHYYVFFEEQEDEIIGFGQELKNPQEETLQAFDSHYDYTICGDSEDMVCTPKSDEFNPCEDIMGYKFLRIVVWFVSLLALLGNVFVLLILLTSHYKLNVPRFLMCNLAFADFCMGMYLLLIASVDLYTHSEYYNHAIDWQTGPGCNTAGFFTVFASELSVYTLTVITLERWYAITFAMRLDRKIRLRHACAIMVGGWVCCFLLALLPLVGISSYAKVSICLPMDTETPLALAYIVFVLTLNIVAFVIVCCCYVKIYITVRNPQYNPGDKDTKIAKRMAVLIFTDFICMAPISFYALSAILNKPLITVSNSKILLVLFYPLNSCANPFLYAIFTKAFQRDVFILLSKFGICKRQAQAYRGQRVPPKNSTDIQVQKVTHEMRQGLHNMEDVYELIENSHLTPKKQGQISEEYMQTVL
Chromobox protein homolog 1 (Homo sapiens), sequence (P83916 whole entry, looked up): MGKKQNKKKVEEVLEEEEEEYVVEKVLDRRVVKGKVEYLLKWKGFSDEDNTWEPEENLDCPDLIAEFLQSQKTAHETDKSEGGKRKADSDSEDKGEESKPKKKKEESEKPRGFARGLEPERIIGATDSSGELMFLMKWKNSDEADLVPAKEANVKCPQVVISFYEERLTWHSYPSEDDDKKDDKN
M-phase phosphoprotein 8 (Homo sapiens), sequence (Q99549 whole entry, looked up): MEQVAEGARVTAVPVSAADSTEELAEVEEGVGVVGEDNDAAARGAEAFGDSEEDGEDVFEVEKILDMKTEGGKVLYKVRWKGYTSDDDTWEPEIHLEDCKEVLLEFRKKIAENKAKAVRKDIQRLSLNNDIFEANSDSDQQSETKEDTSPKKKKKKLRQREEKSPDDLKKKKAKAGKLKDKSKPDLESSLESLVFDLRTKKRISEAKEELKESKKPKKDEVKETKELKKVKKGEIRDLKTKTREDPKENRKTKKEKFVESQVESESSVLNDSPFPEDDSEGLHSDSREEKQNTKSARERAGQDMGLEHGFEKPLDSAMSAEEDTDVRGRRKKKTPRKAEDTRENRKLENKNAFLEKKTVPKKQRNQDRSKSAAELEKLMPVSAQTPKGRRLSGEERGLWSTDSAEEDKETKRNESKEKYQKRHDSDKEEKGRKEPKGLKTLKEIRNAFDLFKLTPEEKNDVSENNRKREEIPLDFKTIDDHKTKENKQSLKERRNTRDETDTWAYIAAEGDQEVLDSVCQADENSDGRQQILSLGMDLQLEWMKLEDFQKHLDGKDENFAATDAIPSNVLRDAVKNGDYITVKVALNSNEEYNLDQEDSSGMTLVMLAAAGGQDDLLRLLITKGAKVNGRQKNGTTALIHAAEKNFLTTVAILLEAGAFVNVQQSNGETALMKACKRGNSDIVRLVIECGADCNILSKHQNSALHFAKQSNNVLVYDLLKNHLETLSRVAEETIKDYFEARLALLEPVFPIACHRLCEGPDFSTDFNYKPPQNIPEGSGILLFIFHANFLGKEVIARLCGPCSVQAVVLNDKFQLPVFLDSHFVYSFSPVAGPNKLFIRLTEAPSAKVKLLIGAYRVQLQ
D(1A) dopamine receptor (Homo sapiens), sequence (P21728 whole entry, looked up): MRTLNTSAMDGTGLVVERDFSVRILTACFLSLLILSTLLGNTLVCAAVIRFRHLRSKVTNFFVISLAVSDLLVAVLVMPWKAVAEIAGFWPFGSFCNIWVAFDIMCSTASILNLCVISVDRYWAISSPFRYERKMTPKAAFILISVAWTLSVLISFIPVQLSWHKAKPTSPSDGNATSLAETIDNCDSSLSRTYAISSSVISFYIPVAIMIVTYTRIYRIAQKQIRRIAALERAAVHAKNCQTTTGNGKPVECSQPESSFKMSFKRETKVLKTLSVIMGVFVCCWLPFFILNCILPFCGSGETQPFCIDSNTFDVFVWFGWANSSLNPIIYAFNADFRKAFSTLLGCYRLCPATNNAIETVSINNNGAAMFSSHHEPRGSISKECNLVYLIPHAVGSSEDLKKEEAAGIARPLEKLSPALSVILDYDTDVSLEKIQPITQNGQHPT

For the molecule `c1ccc2sc(C3(N4CCCCC4)CCCCC3)cc2c1`, the Potency entry in experiment [1], in experiment [5], in [6], in experiment [7] and in experiment [11] was “inactive” in each case. In addition, the molecule was called inactive in experiment [2], in [3], in experiment [4], in experiment [8], in [9] and in experiment [10]. Besides, the result in experiment [12] was inactive.

Turning to `Clc1ccc(C(c2ccc(Cl)cc2)n2cc[n+](CC(OCc3ccc(Cl)cc3Cl)c3ccc(Cl)cc3Cl)c2)cc1` (stereo not drawn), the Potency in experiment [6] is 35.5 µM (active) and inactive; in [7] it was 50100 nM (active). In addition, the outcome in experiment [9] and in experiment [10] was inactive.

For the molecule `NC1=NC(=O)N2CC12` (stereo not drawn), in experiment [13], the Potency result is “inactive”.

In the case of `CN1C2CCC1CC(OC(=O)c1cc(Cl)cc(Cl)c1)C2` (stereo not drawn), the Potency entry in experiment [1], in experiment [15], in [5], in experiment [6], in [7] and in experiment [16] was “inactive” in each case. The molecule was called inactive in experiment [2], in experiment [14], in experiment [8], in [9], in experiment [10] and in experiment [12].

As to `CCn1cc(C(=O)O)c(=O)c2cc3c(cc21)OCO3`, the molecule was called inactive in [4]. Also, the Potency in experiment [7] is 6.7 nM (active).

As for `C[N+](C)(C)CC(=O)O`, the Potency entry in experiment [15] and in experiment [6] was “inactive” throughout. In experiment [9], the outcome was inactive.

`CCCCCCCCCCCCCCCC[N+](C)(C)C`: in [13], the Potency entry is “inactive”.

On to `C[N+]1(C)C2CC(OC(=O)[C@H](CO)c3ccccc3)CC1C1OC12` (stereo partly drawn), for which the molecule was classed as inactive in [14]. Moreover, in experiment [6], the Potency entry was “inactive”. The Potency in experiment [7] is 7.5 nM (active) and inactive.

As for `COc1ccc2c(c[n+](C)c3c4cc5c(cc4ccc23)OCO5)c1OC`, in experiment [1], the Potency is 26.7 µM (active). The call in experiment [2], in experiment [4], in experiment [8], in experiment [9], in experiment [10] and in experiment [12] was inactive. Further, the Potency result in experiment [5], in experiment [6], in experiment [11] and in experiment [16] was “inactive” in each case.

Turning to `C/C=C(/C)C(=O)O[C@H]1C(C)=C2[C@H]([C@@H]1OC(=O)CCCCCCC)[C@@](C)(OC(C)=O)C[C@H](OC(=O)CCC)[C@@]1(O)[C@H]2OC(=O)[C@@]1(C)O`, the molecule was called inactive in experiment [2] and in experiment [8]. Also, the Potency entry in experiment [6] and in experiment [7] was “inactive” throughout.

In the case of `CC(=O)OCC1=C(C(=O)O)N2C(=O)[C@@H](N)[C@@H]2SC1`, the Potency entry in [13] is “inactive”.

As for `CC[C@@H]1C(=O)OC[C@@H]1Cc1cncn1C`, the Potency entry in experiment [15] and in experiment [6] was “inactive” each time. Also, the result in experiment [9] and in experiment [10] was inactive.

For the molecule `O=[N+]([O-])c1ccc([As](=O)(O)O)cc1`, the Potency result in [13] was “inactive”.

For `NCCc1c[nH]c2ccccc12`, the Potency result in experiment [1], in experiment [15], in experiment [5], in [6], in [7] and in [11] was “inactive” each time. Further, the Potency result in experiment [16] was “inactive”. Moreover, the call in [2], in [3], in experiment [4], in experiment [8], in experiment [9] and in [10] was inactive.

For `C[C@]12CCC3C(CC[C@H]4C[C@H](O)CC[C@]34C)C1CC[C@@H]2C(=O)CO` (stereo partly drawn), the Potency result in experiment [1], in experiment [5], in [6], in experiment [7], in experiment [11] and in [16] was “inactive” each time. The result in experiment [2], in experiment [14], in [4], in experiment [8], in experiment [9] and in experiment [10] was inactive. Also, in experiment [12], the result was inactive.

For `CN[C@@H](C)[C@H](O)c1ccccc1`, the Potency in experiment [6] was 3.55 µM (active). In addition, the outcome in experiment [10] was inactive.

As to `Cc1c(C(=O)c2cccc3ccccc23)c2cccc3c2n1[C@H](CN1CCOCC1)CO3`, the Potency entry in experiment [1], in experiment [5], in experiment [6], in experiment [11] and in [16] was “inactive” throughout. Besides, the molecule was classed as inactive in experiment [2], in experiment [14], in experiment [4], in [9] and in experiment [10]. For the same molecule, the Potency in experiment [7] is 6 nM (active).

The values above are taken from PubChem BioAssay (NCATS).
